Most compounds without a hit are left out; they make up all but 13% or so of the library.
USP8 inh: human USP8 deubiquitinase inhibition. P40818. purified USP8, Ub-rhodamine cleavage fluorescence, 30 min. inhibition, % at 20 µM. actives 4.2% (n = 47,000)
USP30 inh: blocks human USP30 ubiquitin-rhodamine cleavage | purified USP30, Ub-rhodamine cleavage fluorescence | Q70CQ3 | inhibition, % at 25 µM | actives 5.3% (n = 47,000)
USP28 inh: human USP28 deubiquitinase inhibition; inhibition, % at 25 µM; actives 3% (n = 47,000); purified USP28, Ub-rhodamine cleavage fluorescence, 30 min; Q96RU2
Target sequence (Q96RU2 whole entry, looked up): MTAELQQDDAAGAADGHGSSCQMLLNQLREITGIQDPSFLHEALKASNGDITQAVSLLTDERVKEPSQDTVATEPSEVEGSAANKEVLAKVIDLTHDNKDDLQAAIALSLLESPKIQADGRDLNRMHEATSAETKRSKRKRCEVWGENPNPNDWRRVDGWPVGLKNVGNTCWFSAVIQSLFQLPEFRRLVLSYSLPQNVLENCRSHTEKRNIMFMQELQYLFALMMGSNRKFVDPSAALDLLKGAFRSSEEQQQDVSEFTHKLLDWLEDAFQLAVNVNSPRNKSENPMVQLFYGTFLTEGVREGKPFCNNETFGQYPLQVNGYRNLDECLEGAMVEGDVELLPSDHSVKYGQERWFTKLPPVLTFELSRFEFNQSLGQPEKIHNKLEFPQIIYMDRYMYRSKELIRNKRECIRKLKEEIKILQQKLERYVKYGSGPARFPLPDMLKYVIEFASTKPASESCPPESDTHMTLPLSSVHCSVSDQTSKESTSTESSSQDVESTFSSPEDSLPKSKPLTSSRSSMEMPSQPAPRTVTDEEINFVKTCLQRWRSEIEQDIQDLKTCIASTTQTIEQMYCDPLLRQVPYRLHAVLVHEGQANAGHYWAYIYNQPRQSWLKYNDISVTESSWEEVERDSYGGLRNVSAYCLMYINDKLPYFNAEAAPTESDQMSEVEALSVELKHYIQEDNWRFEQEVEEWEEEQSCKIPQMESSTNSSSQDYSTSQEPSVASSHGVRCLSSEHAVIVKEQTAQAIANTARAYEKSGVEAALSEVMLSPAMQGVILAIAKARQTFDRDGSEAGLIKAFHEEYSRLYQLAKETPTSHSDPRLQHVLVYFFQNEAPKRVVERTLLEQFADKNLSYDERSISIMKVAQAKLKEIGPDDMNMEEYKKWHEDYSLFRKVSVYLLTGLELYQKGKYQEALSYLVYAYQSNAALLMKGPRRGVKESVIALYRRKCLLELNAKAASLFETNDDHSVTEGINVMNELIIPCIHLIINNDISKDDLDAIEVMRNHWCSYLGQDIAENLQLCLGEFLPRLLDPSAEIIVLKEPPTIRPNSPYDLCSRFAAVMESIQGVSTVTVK
USP17 inh: blocks human USP17 ubiquitin-rhodamine cleavage | A8MUK1 | purified USP17, Ub-rhodamine cleavage fluorescence, 3 h | inhibition, % at 50 µM | actives 6.5% (n = 47,000) | AID 1645855
* = called active by the depositor; · = no result given. Rule as the data show it: active = inhibition above about 30%; inactive = the rest.

SMILES	USP8 inh	USP30 inh	USP28 inh	USP17 inh
Cc1nc(C2CCN(C(=O)Cc3c(C)[nH]c4ccc(F)cc34)C2)nc2c1CCC(=O)N2C (stereo unspecified)	-26	-64	-25	-17
O=C1NC2(CCCCCC2)C(=O)N1Cc1nc(-c2ccc(Cl)cc2)no1	21	-34	-12	40*
Cc1nc2c(c(-c3ccc(O)cc3)n1)CCNCC2	46*	-10	-1	13
CC(C)N1CC[C@@H]2[C@H]1C(=O)NC[C@H](CCC(=O)N1CCOCC1)N2C	10	-11	-3	-60
COc1ccc(-n2c(-c3ccccc3)cn3c(-c4ccccc4)c(-c4ccccc4)nc23)cc1	80*	59*	23	55*
CO\C=C(C(=O)OC)/C(C)=C\C=C\c1cccc(OC)c1	11	5	0	0
Cc1ccc(N2C(=O)c3ccccc3C2Nc2ccc(F)cc2)nc1 (stereo unspecified)	2	-20	-13	-15
C/C=C/[C@@H]1OC(=O)C=C[C@H]1O	-2	1	-4	1
Cc1ccc2c(c1)c(=O)c(C(=O)c1ccccc1)cn2CC(=O)Nc1ccccc1	89*	-44	-29	59*
CCc1ccc(S(=O)(=O)Nc2ccc3[nH]ncc3c2)cc1	35*	0	9	7
COc1cccc(CNC(=O)c2nc3c(s2)CCNCC3)c1	54*	-9	7	34*
COc1ccc(-c2noc(NCCCN3CCN(c4ccccc4)CC3)n2)cc1	-13	-1	0	-9
COc1cccc(NC(=O)Cn2c(=O)n(CCCC(=O)NCc3ccco3)c(=O)c3ccccc32)c1	4	7	15	44*
COCc1cc(C)nc2sc3c(c12)NC(c1ccc(NC(C)=O)cc1)N(Cc1ccccc1)C3=O (stereo unspecified)	19	72*	6	53*
COc1ccc(Cn2c(=O)[nH]c3cc(C(=O)N4CCC(Cc5ccccc5)CC4)ccc3c2=O)cc1	28	37*	17	7
O=C(NCCN1CCCCC1)c1[nH]nc2c1COc1ccccc1-2	20	22	10	9
COc1cccc(NC(=O)Cn2cc(C(=O)c3ccc(C)cc3)c(=O)c3cc(Cl)ccc32)c1	73*	-20	19	-3
COc1cccc(C2CC(=O)Nc3n[nH]c(-c4ccccc4)c32)c1 (stereo unspecified)	27	63*	23	68*
Cc1ccc(NC(=O)c2oc3ccccc3c2NC(=O)COc2ccc(C)cc2)cc1	-7	3	-2	2
O=C(Nc1cccc(-c2nc3cnccc3o2)c1)c1cccc(F)c1	-10	·	·	76*
CCN1CCC2(CC1)N=C(c1ccc3c(c1)OCO3)CC(c1ccccc1O)N2 (stereo unspecified)	34*	-24	-11	-7
COc1ccc(OC)c(NC(=O)c2cnc(NCc3ccccc3F)nc2C)c1	33*	-10	-2	2
COc1ccc(CN2C(=O)Cc3c(C)nc(C4CCNCC4)nc32)cc1	1	-4	-11	-14
C=C(C)[C@@H]1CC[C@]2(C)[C@H](CC[C@@H]3[C@@H](C(C)(O)CCC=C(C)C)CC[C@]32C)[C@@]1(C)CCC(=O)O (stereo partly specified)	91*	93*	69*	99*
O=c1oc2ccccc2c(N2CCN(c3ccccn3)CC2)c1CN1CCCC1	-6	-6	-14	-8
SMILES	USP8 inh	USP30 inh	USP28 inh	USP17 inh
Cc1nc(C2(NC(=O)Nc3ccc(F)cc3)CCCC2)no1	1	-3	0	2
Cc1nc(C2CCCCN2C(=O)C2CCC2)nc2c1CCC(=O)N2Cc1ccccn1 (stereo unspecified)	1	16	8	8
COc1cccc(O[C@@H]2C[C@@H](NC(=O)c3cccnc3)[C@H](N(C)C)[C@H]2O)c1	3	8	3	3
Cn1cc(NC(=O)Nc2cccc(C(F)(F)F)c2)c2ccccc2c1=O	97*	78*	61*	98*
Cc1cccc(N2C(=O)/C(=C\c3cc(C#N)n(C)c3C)c3ccccc3C2=O)c1	56*	-57	6	20
c1cnc(N2CCCC(c3nc(N4CCOCC4)ncc3-c3cccnc3)C2)nc1 (stereo unspecified)	9	-18	0	-1
O=C(CC1C(=O)N(C2CCCC2)c2nc3ccccc3n21)Nc1ccccc1C(F)(F)F (stereo unspecified)	17	23	0	34*
O=C(Oc1coc(CSc2ncccn2)cc1=O)c1ccccc1Cl	-2	-45	-2	-16
COc1ccc(OC)c(-n2nnc(-c3nc(-c4ccccc4C)no3)c2C)c1	0	·	·	32*
Cc1nn(-c2ccccc2)c2c1nc(CCC(=O)NCc1ccccc1F)c(=O)n2C	-10	43*	14	13

Screening data from PubChem.
